# Source: PubChem BioAssay AID1159580 (chemical genetic matrix, 2015)
# The campaign covered roughly 5,500 compounds. About 2,000 (36%) were called active. Inconclusive results (about 18%) are left out. Some of the results follow. A number with no mark means an inactive call. Rule as the data show it: active = normalized growth mostly below about 0.91 (no sharp cut-off); inconclusive = no clear call, values can overlap the other calls; inactive = mostly above about 0.92.
# Experiment: chemical genetic growth profiling, strain panel (AID 1159580);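 also: tested at 20 µM; growth read once vehicle control cultures reached saturation at 30 °C; 1 = growth at the plate median or of vehicle wells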
# Details: growth OD
smiles,measurement,setting,value
O=[N+]([O-])c1cc([As](=O)(O)O)ccc1O,normalized growth,"S. cerevisiae deletion strains, locus YJR075W, strain HOC1, stronger effect = lower value",1
same,normalized growth,"S. cerevisiae deletion strains, locus YKL009W, strain mrt4, stronger effect = lower value",0.986
same,normalized growth,"S. cerevisiae deletion strains, locus YKL068W, stronger effect = lower value",0.96
same,normalized growth,"S. cerevisiae deletion strains, locus YKL085W, strain MDH1 (second series), stronger effect = lower value",0.484 (active)
same,normalized growth,"S. cerevisiae deletion strains, locus YKL085W, strain MDH1, stronger effect = lower value",0.484 (active)
same,normalized growth,"S. cerevisiae deletion strains, locus YKL160W, strain elf1, stronger effect = lower value",0.959
same,normalized growth,"S. cerevisiae deletion strains, locus YKL190W, strain CNB1, stronger effect = lower value",0.983
same,normalized growth,"S. cerevisiae deletion strains, locus YKR001C, strain vps1, stronger effect = lower value",0.232 (active)
same,normalized growth,"S. cerevisiae deletion strains, locus YKR091W, strain srl3, stronger effect = lower value",0.975
same,normalized growth,"S. cerevisiae deletion strains, locus YLL001W, strain dnm1, stronger effect = lower value",0.936
same,normalized growth,"S. cerevisiae deletion strains, locus YLL026W, stronger effect = lower value",0.97
same,normalized growth,"S. cerevisiae deletion strains, locus YLL041C, strain sdh2, stronger effect = lower value",0.965
same,normalized growth,"S. cerevisiae deletion strains, locus YLR027C, strain aat2, stronger effect = lower value",0.97
same,normalized growth,"S. cerevisiae deletion strains, locus YLR039C, strain RIC1, stronger effect = lower value",1.01
same,normalized growth,"S. cerevisiae deletion strains, locus YLR058C, strain SHM2, stronger effect = lower value",0.998
same,normalized growth,"S. cerevisiae deletion strains, locus YLR102C, strain apc9, stronger effect = lower value",0.243 (active)
same,normalized growth,"S. cerevisiae deletion strains, locus YLR113W, strain HOG1, stronger effect = lower value",1.02
same,normalized growth,"S. cerevisiae deletion strains, locus YLR221C, strain rsa3, stronger effect = lower value",1
same,normalized growth,"S. cerevisiae deletion strains, locus YLR258W, strain gsy2, stronger effect = lower value",0.975
same,normalized growth,"S. cerevisiae deletion strains, locus YLR262C, strain YPT6 (second series), stronger effect = lower value",0.948
same,normalized growth,"S. cerevisiae deletion strains, locus YLR262C, strain YPT6, stronger effect = lower value",1.02
same,normalized growth,"S. cerevisiae deletion strains, locus YLR268W, strain sec22, stronger effect = lower value",0.12 (active)
same,normalized growth,"S. cerevisiae deletion strains, locus YLR320W, strain mms22, stronger effect = lower value",0.984
same,normalized growth,"S. cerevisiae deletion strains, locus YLR330W, strain CHS5, stronger effect = lower value",0.988
same,normalized growth,"S. cerevisiae deletion strains, locus YLR342W, strain FKS1 (second series), stronger effect = lower value",1.07
same,normalized growth,"S. cerevisiae deletion strains, locus YLR342W, strain FKS1, stronger effect = lower value",0.978
same,normalized growth,"S. cerevisiae deletion strains, locus YLR357W, strain rsc2, stronger effect = lower value",0.92
same,normalized growth,"S. cerevisiae deletion strains, locus YLR370C, strain arc18, stronger effect = lower value",0.957
same,normalized growth,"S. cerevisiae deletion strains, locus YLR371W, strain rom2, stronger effect = lower value",0.152 (active)
same,normalized growth,"S. cerevisiae deletion strains, locus YLR384C, strain iki3, stronger effect = lower value",0.938
same,normalized growth,"S. cerevisiae deletion strains, locus YLR418C, strain cdc73, stronger effect = lower value",0.146 (active)
same,normalized growth,"S. cerevisiae deletion strains, locus YML016C, strain PPZ1, stronger effect = lower value",0.988
same,normalized growth,"S. cerevisiae deletion strains, locus YML032C, strain rad52, stronger effect = lower value",0.929
same,normalized growth,"S. cerevisiae deletion strains, locus YML120C, strain ndi1, stronger effect = lower value",0.969
same,normalized growth,"S. cerevisiae deletion strains, locus YML124C, strain tub3, stronger effect = lower value",0.329 (active)
same,normalized growth,"S. cerevisiae deletion strains, locus YMR058W, strain fet3, stronger effect = lower value",0.977
same,normalized growth,"S. cerevisiae deletion strains, locus YMR078C, strain ctf18, stronger effect = lower value",0.548 (active)
same,normalized growth,"S. cerevisiae deletion strains, locus YMR125W, strain sto1, stronger effect = lower value",0.943
same,normalized growth,"S. cerevisiae deletion strains, locus YMR129W, stronger effect = lower value",0.981
same,normalized growth,"S. cerevisiae deletion strains, locus YMR205C, strain PFK2, stronger effect = lower value",0.983
same,normalized growth,"S. cerevisiae deletion strains, locus YMR223W, strain ubp8, stronger effect = lower value",0.129 (active)
same,normalized growth,"S. cerevisiae deletion strains, locus YMR231W, strain pep5, stronger effect = lower value",0.951
same,normalized growth,"S. cerevisiae deletion strains, locus YMR263W, strain SAP30, stronger effect = lower value",0.99
same,normalized growth,"S. cerevisiae deletion strains, locus YMR307W, strain GAS1, stronger effect = lower value",1.05
same,normalized growth,"S. cerevisiae deletion strains, locus YNL067W, strain RPL9B, stronger effect = lower value",0.991
same,normalized growth,"S. cerevisiae deletion strains, locus YNL071W, strain lat1, stronger effect = lower value",0.973
same,normalized growth,"S. cerevisiae deletion strains, locus YNL128W, strain TEP1, stronger effect = lower value",0.976
same,normalized growth,"S. cerevisiae deletion strains, locus YNL153C, strain GIM3, stronger effect = lower value",0.958
same,normalized growth,"S. cerevisiae deletion strains, locus YNL183C, strain NPR1, stronger effect = lower value",0.971
same,normalized growth,"S. cerevisiae deletion strains, locus YNL209W, strain ssb2, stronger effect = lower value",0.974
same,normalized growth,"S. cerevisiae deletion strains, locus YNL233W, strain BNI4, stronger effect = lower value",1.01
same,normalized growth,"S. cerevisiae deletion strains, locus YNL248C, strain rpa49, stronger effect = lower value",0.918
same,normalized growth,"S. cerevisiae deletion strains, locus YNL250W, strain rad50, stronger effect = lower value",0.93
same,normalized growth,"S. cerevisiae deletion strains, locus YNL271C, strain bni1, stronger effect = lower value",0.532 (active)
same,normalized growth,"S. cerevisiae deletion strains, locus YNL298W, strain CLA4, stronger effect = lower value",0.877 (active)
same,normalized growth,"S. cerevisiae deletion strains, locus YNL307C, strain MCK1, stronger effect = lower value",0.0701 (active)
same,normalized growth,"S. cerevisiae deletion strains, locus YNL322C, strain KRE1 (second series), stronger effect = lower value",0.974
same,normalized growth,"S. cerevisiae deletion strains, locus YNL322C, strain KRE1, stronger effect = lower value",0.991
same,normalized growth,"S. cerevisiae deletion strains, locus YNR049C, strain mso1, stronger effect = lower value",0.945
same,normalized growth,"S. cerevisiae deletion strains, locus YNR052C, strain pop2, stronger effect = lower value",1.03
same,normalized growth,"S. cerevisiae deletion strains, locus YOL006C, strain TOP1, stronger effect = lower value",1.06
same,normalized growth,"S. cerevisiae deletion strains, locus YOL012C, strain htz1",0.214
same,normalized growth,"S. cerevisiae deletion strains, locus YOL147C, strain pex11, stronger effect = lower value",0.987
same,normalized growth,"S. cerevisiae deletion strains, locus YOR001W, strain rrp6, stronger effect = lower value",0.965
same,normalized growth,"S. cerevisiae deletion strains, locus YOR061W, strain CKA2, stronger effect = lower value",0.991
same,normalized growth,"S. cerevisiae deletion strains, locus YOR069W, strain VPS5, stronger effect = lower value",0.989
same,normalized growth,"S. cerevisiae deletion strains, locus YOR070C, strain gyp1, stronger effect = lower value",0.965
same,normalized growth,"S. cerevisiae deletion strains, locus YOR080W, strain dia2, stronger effect = lower value",0.961
same,normalized growth,"S. cerevisiae deletion strains, locus YOR083W, strain WHI5, stronger effect = lower value",0.975
same,normalized growth,"S. cerevisiae deletion strains, locus YOR106W, strain vam3, stronger effect = lower value",0.96
same,normalized growth,"S. cerevisiae deletion strains, locus YOR136W, strain idh2, stronger effect = lower value",0.147 (active)
same,normalized growth,"S. cerevisiae deletion strains, locus YOR144C, strain elg1, stronger effect = lower value",0.996
same,normalized growth,"S. cerevisiae deletion strains, locus YOR184W, strain ser1, stronger effect = lower value",0.0809 (active)
same,normalized growth,"S. cerevisiae deletion strains, locus YOR231W, strain MKK1, stronger effect = lower value",1.03
same,normalized growth,"S. cerevisiae deletion strains, locus YOR265W, strain rbl2, stronger effect = lower value",0.968
same,normalized growth,"S. cerevisiae deletion strains, locus YOR270C, strain vph1, stronger effect = lower value",0.952
same,normalized growth,"S. cerevisiae deletion strains, locus YOR290C, strain snf2, stronger effect = lower value",0.993
same,normalized growth,"S. cerevisiae deletion strains, locus YOR316C, strain cot1, stronger effect = lower value",0.171 (active)
same,normalized growth,"S. cerevisiae deletion strains, locus YPL051W, strain arl3, stronger effect = lower value",0.967
same,normalized growth,"S. cerevisiae deletion strains, locus YPL055C, strain LGE1, stronger effect = lower value",0.946
same,normalized growth,"S. cerevisiae deletion strains, locus YPL078C, strain atp4, stronger effect = lower value",0.951
same,normalized growth,"S. cerevisiae deletion strains, locus YPL106C, strain sse1, stronger effect = lower value",0.982
same,normalized growth,"S. cerevisiae deletion strains, locus YPL240C, strain hsp82, stronger effect = lower value",0.949
same,normalized growth,"S. cerevisiae deletion strains, locus YPL241C, strain CIN2, stronger effect = lower value",0.995
same,normalized growth,"S. cerevisiae deletion strains, locus YPL256C, strain CLN2, stronger effect = lower value",1.08
same,normalized growth,"S. cerevisiae deletion strains, locus YPR119W, strain clb2, stronger effect = lower value",0.288 (active)
same,normalized growth,"S. cerevisiae deletion strains, locus YPR141C, strain kar3, stronger effect = lower value",1
same,normalized growth,"S. cerevisiae deletion strains, locus YPR163C, strain tif3, stronger effect = lower value",0.0934 (active)
same,normalized growth,"S. cerevisiae deletion strains, locus YPR167C, strain met16, stronger effect = lower value",0.152 (active)
same,normalized growth,"S. cerevisiae deletion strains, strain wtn01, stronger effect = lower value",0.0828 (active)
same,normalized growth,"S. cerevisiae strains, strain wild type, stronger effect = lower value",0.997
